Out of some 52,000 compounds screened, about 4,300 (8.3%) were called active. What follows is part of a selection rich in actives, with near analogues and random picks from the rest. Unmarked numbers belong to inactive results. No stated cut-off is given here; in the data, active means survival mostly below about 52% (no sharp cut-off); inactive means mostly above about 56%.
Test system: DeltatarO mutant
Assay: S. aureus survival, RN4220 and DeltatarO strains – OD600, teichoic acid synthesis inhibitors, primary screen (AID 463173)
Details: S. aureus RN4220 wild type/DeltatarO growth, OD600, 18 h, stronger effect = lower value, screened at 18.75 µg/mL (by protocol)

First: COc1ccc(-c2ccc(NS(=O)(=O)c3ccc(F)c(C(F)(F)F)c3)cc2)nn1
Second: CC(C)(Oc1ccc(Cl)cc1)C(=O)Nc1ccc(-c2nc3ncccc3o2)cc1
The survival of the first is higher: 117% for the first, 52% for the second.

First: Cc1ccc2cc(CN(CCN(C)C)C(=O)NC3CCCCC3)c(=O)[nH]c2c1
Second: COc1cn(CC(=O)Nc2cccc(C)c2)c(CN2CCCCC2)cc1=O
The survival of the first is higher: 101% for the first, 85% for the second.

Going from `O=C(CCn1cccn1)NCc1ccc(Cl)cc1` to `O=C(Cn1c(=O)nc(-c2ccccc2)c2ccccc21)NCCc1ccc(Cl)cc1`, the survival falls from 73% to 70%.

First: COc1ccc(OC(=O)c2cn(-c3cccc(OC)c3)c(=O)c3ccccc23)cc1
Second: CCOc1ccc(-n2c(SCC(=O)Nc3ccc(CC)cc3)nc3c(oc4ccccc43)c2=O)cc1
The survival of the first is higher: 80% for the first, 71% for the second.

Going from `COC(=O)c1ccc(NC(=O)c2nn(C)c3c2CS(=O)(=O)c2ccccc2-3)cc1` to `CC(=O)c1ccc(NC(=O)Cn2cc(S(=O)(=O)Cc3cccc(Cl)c3)c3ccccc32)cc1`, the survival rises from 81% to 113%.

Compared with `CC1(C)c2ssc(=S)c2-c2ccccc2N1C(=O)CSC#N`, `CCN1C(=O)C(O)(c2c(C)[nH]c3ccccc23)c2ccccc21` (stereo not drawn) is lower in survival: 106% for the first, 54% for the second.

Compared with `Cc1ccc(NC(=O)c2c3c(nc4ccccc24)C(=O)N(C2CCCCC2)C3)cc1F`, `COc1ccccc1Nc1nn2c(=O)c3ccc(C(=O)N4CCCCC4)cc3nc2s1` is lower in survival: 102% for the first, 71% for the second.

First: Cc1nn(CC(=O)Nc2cccc(C(F)(F)F)c2)c(=O)c2nn(-c3ccccc3)c(C)c12
Second: O=C(CN1Cc2ccccc2C1=O)Nc1cc(F)ccc1F
The survival of the first is lower: 75% for the first, 81% for the second.

First: O=C(c1ccc(-c2cccc(C(F)(F)F)c2)o1)N1CCOCC1
Second: Cc1cccc(CCNC(=O)C2CCCN(S(=O)(=O)c3ccc4c(c3)oc(=O)n4C)C2)c1 (stereo not drawn)
The survival of the first is lower: 84% for the first, 102% for the second.

Compared with `O=C(Nc1cccc2cccnc12)c1ccccc1[N+](=O)[O-]`, `O=C(Nc1cccc2cccnc12)c1cccc2c(Br)cccc12` is higher in survival: 68% for the first, 70% for the second.

Going from `COc1c(Cl)cc(Cl)cc1C(=O)Nc1cccc2cccnc12` to `COc1c(Cl)cc(Cl)cc1C(=O)Nc1cccc(-c2nc3ccccc3o2)c1C`, the survival falls from 143% to 109%.

Going from `O=C(O)c1ccccc1C(=O)Nc1ccc(Br)c2cccnc12` to `O=C(NCc1ccc2c(c1)CCN2C(=O)c1ccncc1)c1ccccc1F`, the survival rises from 49% to 117%.

First: Cc1nc2ccc(S(=O)(=O)CCC(=O)Nc3ccc(C)c(C)c3)cc2s1
Second: CCN(CC)S(=O)(=O)c1ccc2c(c1)N(CC(=O)Nc1c(C)cccc1C)C(=O)C1CCCN21 (stereo not drawn)
The survival of the first is higher: 107% for the first, 89% for the second.

First: CCOC(=O)c1c(S(=O)(=O)NCC(=O)N(C)Cc2ccccc2)c(C)n(C)c1C
Second: CCOC(=O)CC(NC(=O)CCc1c(C)nc2c(-c3ccccc3)c(C)nn2c1C)c1ccc(C)cc1 (stereo not drawn)
The survival of the first is higher: 89% for the first, 63% for the second.

Going from `CCOc1no[n+]([O-])c1-c1ccccc1` to `COc1ccc(Br)cc1CNC(=O)CSc1n[nH]c(-c2ccccc2)n1`, the survival falls from 90% to 73%.

Compared with `CN(C(=O)CSc1nc2ccc(NC(=O)c3ccccc3F)cc2s1)c1ccccc1`, `Cc1oc(-c2ccc(C(=O)Nc3ccccc3F)cc2)nc1COc1ccccc1` is lower in survival: 103% for the first, 94% for the second.

First: CCN(Cc1nc(-c2ccc(OC)cc2)oc1C)S(=O)(=O)c1ccc(C)cc1
Second: COc1ccc(-c2nc(CS(=O)(=O)CC(=O)NCCc3ccc(C)cc3)c(C)o2)cc1
The survival of the first is higher: 95% for the first, 85% for the second.

Compared with `COc1ccc(C(=O)N/N=C2/SCC(=O)N2C)c(OC)c1`, `CCCCN1CCc2nc(Nc3ccc(OC)cc3OC)ncc2C1` is higher in survival: 69% for the first, 77% for the second.

Compared with `Cc1ccc(C)c(CN2C(=O)C(O)(c3c(C)[nH]c4ccccc34)c3ccccc32)c1` (stereo not drawn), `Cc1ccc(CN2C(=O)C(O)(c3c(C)[nH]c4ccccc34)c3ccccc32)cc1` (stereo not drawn) is higher in survival: 51% for the first, 101% for the second.

`CCCCN1C(=O)C(O)(c2c(C)[nH]c3ccccc23)c2ccccc21` (stereo not drawn) and `Cc1[nH]c2ccccc2c1C1(O)C(=O)N(Cc2ccccc2Cl)c2ccccc21` (stereo not drawn) are the same in survival: 51% for the first, 51% for the second.

Going from `COc1ccccc1CNC(=O)C1CCN(S(=O)(=O)c2c(C)noc2/C=C/c2c(C)cc(C)cc2C)CC1` to `COc1ccccc1CNC(=O)c1c(O)nc2c(C)cccn2c1=O`, the survival falls from 79% to 69%.

First: C=CCNC(=O)CSc1ccc(C)cc1
Second: Cc1ccc(SCC(=O)Nc2cccc(-c3nc4cc(Cl)ccc4o3)c2C)cc1
The survival of the first is higher: 82% for the first, 60% for the second.

First: COc1cc(OC)c(NC(=O)NCc2ccc3c(c2)CCN3C(C)=O)cc1Cl
Second: COc1ccc(-c2nc(CS(=O)CC(=O)NCc3ccccc3Cl)c(C)o2)cc1OC (stereo not drawn)
The survival of the first is higher: 124% for the first, 72% for the second.

Compared with `Cc1cc(NC(=O)C(C)(C)Oc2ccc(Cl)cc2)cc(-c2nc3ncccc3o2)c1O`, `CCc1ccc(-c2nc(CSCC(=O)NCc3ccccc3OC)c(C)o2)cc1` is lower in survival: 82% for the first, 62% for the second.

First: CCOC(=O)c1noc2ncn(CC(=O)O)c(=O)c12
Second: Cc1oc(-c2cccc(Cl)c2)nc1CSCC(=O)O
The survival of the first is lower: 54% for the first, 75% for the second.

Compared with `O=C(O)c1c2c(nc3ccc(F)cc13)CCCC2`, `O=c1[nH]c(SCc2cccc(Cl)c2)nc2c1CCC2` is lower in survival: 89% for the first, 85% for the second.

Going from `O=C(CSc1ccccc1)Nc1ccc2c(c1)OCO2` to `CC(C)c1ccccc1NC(=O)CN(c1ccccc1)S(=O)(=O)N(C)C`, the survival falls from 100% to 81%.

Compared with `CC(C)CNC(=O)N1[C@H](c2cccs2)[C@@H](C)C(=O)[C@@H](C)[C@@H]1c1cccs1`, `CCCNC(=O)N1[C@H](c2cccs2)[C@@H](C)C(=O)[C@@H](C)[C@@H]1c1cccs1` is higher in survival: 54% for the first, 107% for the second.

Compared with `COc1ccccc1CNC(=O)CSCc1nc(-c2ccc(OC)c(OC)c2)oc1C`, `Cc1ccc(-c2nc(CS(=O)(=O)CC(=O)NCc3ccccc3Cl)c(C)o2)cc1` is lower in survival: 71% for the first, 56% for the second.

Going from `Cc1oc(-c2ccccc2Cl)nc1CS(=O)CC(=O)NCc1ccccc1Cl` (stereo not drawn) to `Cc1oc(-c2cccc(Cl)c2)nc1CS(=O)(=O)CC(=O)NCc1ccccc1Cl`, the survival falls from 54% to 49%.

Going from `CN1CCN(C(=O)c2ccc(N(C)S(C)(=O)=O)cc2)CC1` to `Cc1ccc(Cn2c(C)c3cnn(CC(=O)N4CCN(c5ccc(F)cc5)CC4)c(=O)c3c2C)cc1`, the survival falls from 107% to 71%.

Compared with `O=C(Nc1ccc(F)c(F)c1)c1nc2ncccn2n1`, `COc1ccccc1Nc1nn2c(=O)c3ccc(C(=O)N4CCCC(C)C4)cc3nc2s1` (stereo not drawn) is lower in survival: 82% for the first, 61% for the second.

Going from `Cc1ccc(-c2nc(CS(=O)(=O)CC(=O)NC(C)CCc3ccccc3)c(C)o2)cc1` (stereo not drawn) to `Cc1oc(-c2ccccc2Cl)nc1CS(=O)(=O)CC(=O)NC(C)CCc1ccccc1` (stereo not drawn), the survival rises from 63% to 76%.

Going from `COC(=O)C12CC3CC(CC(C(=O)OC)(C1)C3=O)C2=O` to `CCc1ccccc1NC(=O)CN1C(=O)C2CCCN2c2ccc(S(=O)(=O)N(CC)CC)cc21` (stereo not drawn), the survival falls from 116% to 72%.

First: Cc1cccc(CSc2nc3c(c(=O)[nH]2)CCC3)c1
Second: Cc1cc(C)c(Cn2c3ccccc3c3cnn(CC(=O)N4CCCCC4)c(=O)c32)c(C)c1
The survival of the first is lower: 69% for the first, 126% for the second.

Going from `O=C(Cn1ncc2c3ccccc3n(Cc3ccccc3F)c2c1=O)N1CCCCC1` to `O=C(Cn1ncc2c3ccccc3n(Cc3ccccc3F)c2c1=O)N1CCCCCC1`, the survival falls from 120% to 70%.

First: O=C(Cn1ncc2c3ccccc3n(Cc3ccccc3)c2c1=O)N1CCCCCC1
Second: O=C(Cn1ncc2c3ccccc3n(Cc3ccc(Cl)cc3)c2c1=O)N1CCCCCC1
The survival of the first is lower: 82% for the first, 84% for the second.

Compared with `CCCn1c2ccccc2c2cnn(CC(=O)N3CCC(C)CC3)c(=O)c21`, `CCN1CCN(C(=O)Cn2ncc3c4ccccc4n(Cc4ccccc4F)c3c2=O)CC1` is higher in survival: 76% for the first, 95% for the second.

`CCN1CCN(C(=O)Cn2ncc3c4ccccc4n(Cc4c(C)cc(C)cc4C)c3c2=O)CC1` showed a survival of 124%.

`O=C(Nc1ccc(Br)c2cccnc12)c1cccc2ccccc12` was tested, and the survival was 29% (active).
`O=C(Nc1cccc2cccnc12)c1cccc2ccccc12` was tested, and the survival was 1% (active).
`Cc1[nH]c2ccccc2c1C1(O)C(=O)N(Cc2ccccc2)c2ccc(Cl)cc21` (stereo not drawn) was tested, and the survival was 24% (active).
In the case of `Cc1[nH]c2ccccc2c1C1(O)C(=O)N(Cc2ccccc2)c2ccc(Br)cc21` (stereo not drawn), the survival is reported as 3% (active).
`Cc1[nH]c2ccccc2c1C1(O)C(=O)N(Cc2ccc(Cl)cc2)c2ccccc21` (stereo not drawn) was tested, and the survival was 29% (active).
In the case of `CCCCN1C(=O)C(O)(c2c(C)[nH]c3ccccc23)c2cc(Br)ccc21` (stereo not drawn), the survival is reported as 27% (active).
In the case of `Cc1c(NC(=O)C(C)(C)Oc2ccc(Cl)cc2)cccc1-c1nc2ncccc2o1`, the survival is reported as 19% (active).
In the case of `Cc1c(NC(=O)C(C)(C)Oc2ccc(Cl)cc2)cccc1-c1nc2ccccc2o1`, the survival is reported as 2% (active).
With `CCOC(=O)CNC(=O)N1[C@H](c2cccs2)[C@@H](C)C(=O)[C@@H](C)[C@@H]1c1cccs1` the survival was 55% (active).
For `Cc1oc(-c2cccc(Cl)c2)nc1CSCC(=O)NCc1ccccc1Cl`, the survival was 0% (active).
`COc1ccc(-c2nc(CSCC(=O)NCc3ccccc3Cl)c(C)o2)cc1OC` was tested, and the survival was 46% (active).
For `COc1ccc(-c2nc(CS(=O)(=O)CC(=O)NCc3ccccc3Br)c(C)o2)cc1`, the survival was 41% (active).
For `Cc1ccc(-c2nc(CS(=O)CC(=O)NCc3ccccc3Cl)c(C)o2)cc1` (stereo not drawn), the survival was 54% (active).
`Cc1oc(-c2cccc(Cl)c2)nc1CS(=O)(=O)CC(=O)NC(C)CCc1ccccc1` (stereo not drawn) was tested, and the survival was 32% (active).
With `Cc1nc(SCc2cccc(Cl)c2)nc2c1CCCC2` the survival was -2% (active).
In the case of `COc1ccccc1Nc1nn2c(=O)c3ccc(C(=O)N4CCC(C)CC4)cc3nc2s1`, the survival is reported as 52% (active).
With `CCN(CC)S(=O)(=O)c1ccc2c(c1)N(CC(=O)Nc1cccc(C)c1C)C(=O)C1CCCN21` (stereo not drawn) the survival was -2% (active).
In the case of `Cc1cc(C)c(Cn2c3ccccc3c3cnn(CC(=O)N4CCCCCC4)c(=O)c32)c(C)c1`, the survival is reported as 9% (active).
For `Cc1ccc(Cn2c3ccccc3c3cnn(CC(=O)N4CCCCCC4)c(=O)c32)cc1`, the survival was 19% (active).
`CC1CCCCN1C(=O)Cn1ncc2c3ccccc3n(Cc3ccccc3F)c2c1=O` (stereo not drawn) was tested, and the survival was 32% (active).
`CCCn1c2ccccc2c2cnn(CC(=O)N3CCN(c4ccccc4F)CC3)c(=O)c21` was tested, and the survival was -4% (active).
